Source: PubChem BioAssay (Tox21)
Where “and” joins values, the source holds several entries; their conditions need not be identical. Identical values can stand only once. Inconclusive results are not listed. A structure can be active in one record and inactive in another. Calls of active or inactive are those of the source. Calls follow the shape of the dose curve; as a rule, active = well fitted curve in the direction sought with a large enough effect in the repeat runs; inconclusive = weak or mixed curves; inactive = no such curve, though single readings can be large; an effect the other way counts as inactive or inconclusive.

Experiments:
[1] = molecular target: Cytochrome P450 2D6 (Homo sapiens) (UniProt P10635); experiment: Cytochrome P450 Family 2 Subfamily D Member 6 (CYP2D6) small molecule antagonists: luciferase reporter qHTS assay (AID 1671196); details: P450-Glo CYP2D6 enzyme assay, luciferin luminescence, 1 h; series mostly up to 115 µM; also: nearly all actives have a fitted effect of over 50% in size; also: potency is read from the fitted curve at half-maximal effect
How it was run: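 CYP2D6 enzyme–substrate mix was held with compound for 10 min at room temperature, then NADPH regeneration solution was added and the reaction ran 1 h at room temperature. Luciferin product was detected by luminescence after 20 min with detection reagent.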

[2] = molecular target: Cytochrome P450 2C19 (Homo sapiens) (UniProt P33261); experiment: Cytochrome P450 Family 2 Subfamily C Member 19 (CYP2C19) small molecule antagonists: luciferase reporter qHTS assay (AID 1671197); details: P450-Glo CYP2C19 enzyme, luciferin luminescence, 1 h; series mostly up to 52.9 µM; also: nearly all actives have a fitted effect of over 65% in size; also: potency is read from the fitted curve at half-maximal effect
How it was run: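 First, compounds are pinned into enzyme-substrate mix and held 10 min at room temperature. Second, NADPH regeneration solution is added and plates incubate 1 h at 37C. Third, detection reagent is added and luminescence read after 20 min.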

[3] = molecular target: Cytochrome P450 2C9 (Homo sapiens) (UniProt P11712); experiment: Cytochrome P450 Family 2 Subfamily C Member 9 (CYP2C9) small molecule antagonists: luciferase reporter qHTS assay (AID 1671198); details: P450-Glo CYP2C9 enzyme assay, luciferin luminescence; series mostly up to 115 µM; also: nearly all actives have a fitted effect of over 50% in size; also: potency is read from the fitted curve at half-maximal effect
How it was run: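 P450-Glo proluciferin substrate with CYP2C9 enzyme; 10 min RT preincubation, then NADPH regeneration 1 h at 37C; luciferin detection reagent 20 min RT, luminescence in relative luminescence units.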

[4] = molecular target: Cytochrome P450 1A2 (Homo sapiens) (UniProt P05177); experiment: Cytochrome P450 Family 1 Subfamily A Member 2 (CYP1A2) small molecule antagonists: luciferase reporter qHTS assay (AID 1671199); details: P450-Glo CYP1A2 enzyme, luciferin luminescence, 1 h; series mostly up to 53 µM; also: nearly all actives have a fitted effect of over 50% in size; also: potency is read from the fitted curve at half-maximal effect
How it was run: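 Human CYP1A2 activity measured with a P450-Glo proluciferin substrate; compounds in DMSO preincubated 10 min at room temperature with enzyme-substrate mix, then NADPH regeneration system added for 1 h. Luciferin detection reagent, 20 min, luminescence read.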

[5] = molecular target: Voltage-gated inwardly rectifying potassium channel KCNH2 (Homo sapiens) (UniProt Q12809); experiment: Human Ether-a-go-go-Related Gene (hERG) channel small molecule antagonists: fluorescence cell-based qHTS assay (AID 1671200); details: hERG-U2OS cells, FluxOR thallium flux fluorescence; series mostly up to 76.8 µM; also: nearly all actives have a fitted effect of over 50% in size; also: potency is read from the fitted curve at half-maximal effect;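 as to activity change, negative = inhibition: hERG-expressing U2OS cells given a thallium stimulus after FluxOR II dye loading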
How it was run: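 Read-out: thallium influx as a surrogate for potassium, tracked as fluorescence (480 nm ex/540 nm em) every second for 2 min after Stimulus Buffer addition in dye-loaded hERG-U2OS cells.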

[6] = molecular target: Cytochrome P450 3A4 (Homo sapiens) (UniProt P08684); experiment: Cytochrome P450 Family 3 Subfamily A Member 4 (CYP3A4) small molecule antagonists: luciferase reporter qHTS assay (AID 1671201); details: P450-Glo CYP3A4 enzyme, luciferin luminescence, 1 h; series mostly up to 115 µM; also: nearly all actives have a fitted effect of over 50% in size
How it was run: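 Luminescent readout (RLU) proportional to CYP3A4 activity, from luciferin generated off a proluciferin substrate. Enzyme–substrate mix plus compound 10 min at room temp, NADPH regeneration 1 h, detection reagent 20 min.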
% is scaled to controls: 0 for no effect and ±100 for the full control effect.

Chain of Cytochrome P450 2C9 (Homo sapiens) (P11712 whole entry, looked up): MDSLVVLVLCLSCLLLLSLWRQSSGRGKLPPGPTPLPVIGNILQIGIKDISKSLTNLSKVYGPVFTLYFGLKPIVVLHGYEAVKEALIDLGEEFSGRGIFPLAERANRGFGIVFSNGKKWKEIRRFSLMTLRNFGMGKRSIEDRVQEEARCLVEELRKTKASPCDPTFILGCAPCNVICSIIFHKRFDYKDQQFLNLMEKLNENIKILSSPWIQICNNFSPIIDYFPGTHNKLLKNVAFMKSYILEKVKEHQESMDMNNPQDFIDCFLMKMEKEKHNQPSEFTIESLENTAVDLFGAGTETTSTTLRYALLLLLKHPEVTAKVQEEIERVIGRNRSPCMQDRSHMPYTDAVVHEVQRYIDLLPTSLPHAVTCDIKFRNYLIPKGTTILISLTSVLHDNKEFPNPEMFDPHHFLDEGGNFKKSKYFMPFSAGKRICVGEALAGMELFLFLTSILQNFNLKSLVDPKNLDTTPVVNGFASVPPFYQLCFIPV
Chain of Voltage-gated inwardly rectifying potassium channel KCNH2 (Homo sapiens) (Q12809 whole entry, looked up): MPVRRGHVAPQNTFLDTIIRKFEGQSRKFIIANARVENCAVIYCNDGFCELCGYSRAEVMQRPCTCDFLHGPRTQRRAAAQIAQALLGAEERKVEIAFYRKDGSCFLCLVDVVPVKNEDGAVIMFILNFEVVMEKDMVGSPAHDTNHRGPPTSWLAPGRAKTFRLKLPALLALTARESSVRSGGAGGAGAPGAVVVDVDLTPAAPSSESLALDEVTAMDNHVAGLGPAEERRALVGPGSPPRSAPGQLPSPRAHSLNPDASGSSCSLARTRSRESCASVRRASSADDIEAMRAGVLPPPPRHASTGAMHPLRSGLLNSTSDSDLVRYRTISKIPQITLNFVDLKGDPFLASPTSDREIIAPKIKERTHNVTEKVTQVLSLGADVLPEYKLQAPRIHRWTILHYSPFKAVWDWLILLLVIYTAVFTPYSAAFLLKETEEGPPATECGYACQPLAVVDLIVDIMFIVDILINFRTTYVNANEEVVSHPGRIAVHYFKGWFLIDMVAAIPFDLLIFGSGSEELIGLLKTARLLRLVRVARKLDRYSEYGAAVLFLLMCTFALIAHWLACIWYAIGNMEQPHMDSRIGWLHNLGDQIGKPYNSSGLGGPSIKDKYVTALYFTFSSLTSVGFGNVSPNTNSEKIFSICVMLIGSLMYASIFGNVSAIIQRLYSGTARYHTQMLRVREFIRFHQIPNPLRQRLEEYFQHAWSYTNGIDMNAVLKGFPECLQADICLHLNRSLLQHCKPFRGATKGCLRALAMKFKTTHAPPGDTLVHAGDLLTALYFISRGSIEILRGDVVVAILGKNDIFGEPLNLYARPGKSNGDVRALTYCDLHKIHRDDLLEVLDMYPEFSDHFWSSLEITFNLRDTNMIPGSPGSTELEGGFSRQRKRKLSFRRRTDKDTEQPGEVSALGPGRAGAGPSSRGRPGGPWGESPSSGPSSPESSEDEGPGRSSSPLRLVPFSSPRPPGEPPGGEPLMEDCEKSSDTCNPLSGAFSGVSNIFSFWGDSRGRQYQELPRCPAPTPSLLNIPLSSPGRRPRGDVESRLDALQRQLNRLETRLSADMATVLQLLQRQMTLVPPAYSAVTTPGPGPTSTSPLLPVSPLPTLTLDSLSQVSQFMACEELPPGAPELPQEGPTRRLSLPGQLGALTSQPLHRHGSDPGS
Chain of Cytochrome P450 3A4 (Homo sapiens) (P08684 whole entry, looked up): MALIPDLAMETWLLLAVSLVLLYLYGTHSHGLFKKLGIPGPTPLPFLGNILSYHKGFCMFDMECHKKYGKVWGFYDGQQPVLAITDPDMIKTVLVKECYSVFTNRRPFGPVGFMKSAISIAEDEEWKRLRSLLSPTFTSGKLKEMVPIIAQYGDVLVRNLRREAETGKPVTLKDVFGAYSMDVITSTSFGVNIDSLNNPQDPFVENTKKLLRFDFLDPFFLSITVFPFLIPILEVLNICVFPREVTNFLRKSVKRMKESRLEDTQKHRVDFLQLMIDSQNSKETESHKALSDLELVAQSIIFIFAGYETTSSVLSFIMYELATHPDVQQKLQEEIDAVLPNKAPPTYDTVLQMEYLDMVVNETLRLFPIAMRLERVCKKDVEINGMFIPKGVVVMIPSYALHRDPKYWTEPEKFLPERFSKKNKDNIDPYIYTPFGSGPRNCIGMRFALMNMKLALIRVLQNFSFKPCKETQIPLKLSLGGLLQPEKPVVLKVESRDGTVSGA
Chain of Cytochrome P450 2D6 (Homo sapiens) (P10635 whole entry, looked up): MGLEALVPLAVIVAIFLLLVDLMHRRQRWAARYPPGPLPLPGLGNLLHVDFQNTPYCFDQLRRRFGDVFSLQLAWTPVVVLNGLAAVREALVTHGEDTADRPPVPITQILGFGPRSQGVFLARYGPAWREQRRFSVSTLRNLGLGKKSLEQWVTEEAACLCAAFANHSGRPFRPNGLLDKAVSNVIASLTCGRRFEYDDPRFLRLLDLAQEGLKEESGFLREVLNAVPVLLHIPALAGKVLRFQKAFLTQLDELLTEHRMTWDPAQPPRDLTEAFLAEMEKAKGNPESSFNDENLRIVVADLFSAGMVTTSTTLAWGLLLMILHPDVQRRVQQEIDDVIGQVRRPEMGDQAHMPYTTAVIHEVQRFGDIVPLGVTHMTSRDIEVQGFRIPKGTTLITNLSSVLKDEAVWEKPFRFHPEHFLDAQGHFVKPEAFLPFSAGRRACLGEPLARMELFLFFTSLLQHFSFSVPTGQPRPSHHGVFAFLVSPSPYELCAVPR
Chain of Cytochrome P450 2C19 (Homo sapiens) (P33261 whole entry, looked up): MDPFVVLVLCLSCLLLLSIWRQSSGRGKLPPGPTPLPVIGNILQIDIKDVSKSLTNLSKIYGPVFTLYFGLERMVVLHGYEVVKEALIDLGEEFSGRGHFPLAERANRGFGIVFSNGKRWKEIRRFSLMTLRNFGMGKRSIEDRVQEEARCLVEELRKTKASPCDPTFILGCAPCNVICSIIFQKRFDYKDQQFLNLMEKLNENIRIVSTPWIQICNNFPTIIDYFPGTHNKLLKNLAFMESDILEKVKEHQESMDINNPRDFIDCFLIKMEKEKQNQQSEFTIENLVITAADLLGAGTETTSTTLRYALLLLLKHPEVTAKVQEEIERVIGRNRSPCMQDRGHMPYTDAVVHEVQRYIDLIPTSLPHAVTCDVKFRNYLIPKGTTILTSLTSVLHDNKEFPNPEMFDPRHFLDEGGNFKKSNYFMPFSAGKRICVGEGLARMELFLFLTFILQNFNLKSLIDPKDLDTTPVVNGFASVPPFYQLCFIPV
Chain of Cytochrome P450 1A2 (Homo sapiens) (P05177 whole entry, looked up): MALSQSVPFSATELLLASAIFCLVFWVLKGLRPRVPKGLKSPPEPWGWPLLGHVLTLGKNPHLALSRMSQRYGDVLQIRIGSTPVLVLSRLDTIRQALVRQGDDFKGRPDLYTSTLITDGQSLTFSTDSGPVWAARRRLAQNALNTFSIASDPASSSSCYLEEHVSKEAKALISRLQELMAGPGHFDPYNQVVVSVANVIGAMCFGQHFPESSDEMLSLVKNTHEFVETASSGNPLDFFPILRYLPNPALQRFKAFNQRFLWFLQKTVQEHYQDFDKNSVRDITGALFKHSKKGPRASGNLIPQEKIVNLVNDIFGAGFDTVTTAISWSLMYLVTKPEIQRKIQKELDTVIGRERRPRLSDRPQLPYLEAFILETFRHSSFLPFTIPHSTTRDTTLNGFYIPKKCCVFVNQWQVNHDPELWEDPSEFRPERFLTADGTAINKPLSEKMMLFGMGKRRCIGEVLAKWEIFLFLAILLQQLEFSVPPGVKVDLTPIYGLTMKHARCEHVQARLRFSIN

C=C[Si](OC(=C)C)(OC(=C)C)OC(=C)C
inactive: Potency [1] | Potency [3] | Potency [4]
active: Potency [2] 39.9 µM

COC(=O)c1ccc(C)cc1C1=NC(C)(C(C)C)C(=O)N1 (centres undefined)
inactive: Potency [1] | Potency [2] | Potency [3] | Potency [4] | Potency [5]

CCCCCCCCCCCC
inactive: Potency [1] | Potency [2] | Potency [3] | Potency [4] | Potency [5] | Potency [6]

Cc1[nH]c(=O)c(C#N)cc1-c1ccc2nccn2c1
inactive: Potency [1] | Potency [2] | Potency [3] | Potency [4] | Potency [5] | Potency [6]

NS(=O)(=O)c1ccccc1Cl
inactive: Potency [1] | Potency [2] | Potency [3] | Potency [4] | Potency [5] | Potency [6]

CCO/C([O-])=N/c1c[n+](N2CCOCC2)no1
inactive: Potency [1] | Potency [2] | Potency [3] | Potency [4] | Potency [5] | Potency [6]

Cc1c(NC(C)C)c(=O)n(-c2ccccc2)n1C
inactive: Potency [1] | Potency [2] | Potency [3] | Potency [5] | Potency [6]
active: Potency [4] 28.8 µM

c1cnc(N2CCN(Cc3ccc4c(c3)OCO4)CC2)nc1
active: Potency [1] 1.23 µM | Potency [2] 3.47 µM | Potency [3] 15.5 µM | Potency [4] 4.07 µM
inactive: Potency [5]

O=S(O)CO
inactive: Potency [1] | Potency [2] | Potency [3] | Potency [4] | Potency [5] | Potency [6]

C[C@@H]1CCN(C(=O)[C@H](CCCN=C(N)N)NS(=O)(=O)c2cccc3c2NC[C@H](C)C3)[C@@H](C(=O)O)C1
inactive: Potency [1] | Potency [2] | Potency [3] | Potency [4]

CC(NC(CCc1ccccc1)C(=O)O)C(=O)N1C(=O)N(C)CC1C(=O)O (centres undefined)
inactive: Potency [1] | Potency [2] | Potency [3] | Potency [4] | Potency [5] | Potency [6]

CCOC(=O)CCC(C)=O
inactive: Potency [1] | Potency [2] | Potency [3] | Potency [4] | Potency [5] | Potency [6]

CC(C)(c1ccc(O)cc1)c1ccc(O)cc1
active: Potency [3] 35.2 µM and 28.8 µM
inactive and 57.4 µM (active): Potency [4]
inactive and 64.4 µM (active): Potency [1]
inactive: Potency [2]

CCOc1ccc(C(=O)OCCN(CC)CC)cc1
inactive: Potency [2] | Potency [3] | Potency [5] | Potency [6]
active: Potency [1] 1.55 µM | Potency [4] 27.5 µM

N[C@H](C(=O)O)c1ccc(O)cc1
inactive: activity change, negative = inhibition [1] -10.2% [at 23.6 µM] | Potency [2] | activity change, negative = inhibition [3] -0.95% [at 23.6 µM] | Potency [4] | activity change, negative = inhibition [5] 1.26% [at 15.8 µM] | activity change, negative = inhibition [6] -17% [at 23.6 µM]

CC(C(=O)O)c1ccc(CC2CCCC2=O)cc1 (centres undefined)
inactive: Potency [1] | Potency [2] | Potency [3] | Potency [4] | Potency [5] | Potency [6]

CC(C)(C)c1nnc(NS(=O)(=O)c2ccccc2)s1
active: Potency [3] 27.5 µM
inactive: Potency [1] | Potency [2] | Potency [4] | Potency [5] | Potency [6]

O=C1NC(=O)[C@@]2(CCOc3ccc(F)cc32)N1
inactive: Potency [1] | Potency [2] | Potency [3] | Potency [4] | Potency [5] | Potency [6]

NCCCNCCSP(=O)(O)O
inactive: activity change, negative = inhibition [1] -0.545% [at 10.5 µM] | activity change, negative = inhibition [2] -2.49% [at 10.5 µM] | activity change, negative = inhibition [3] 10.3% [at 10.5 µM] | activity change, negative = inhibition [4] -21.8% [at 10.5 µM] | activity change, negative = inhibition [5] -1.01% [at 6.97 µM] | activity change, negative = inhibition [6] 5.88% [at 10.5 µM]

COCCCOCCCOC
inactive: Potency [1] | Potency [2] | Potency [3] | Potency [4] | Potency [5] | Potency [6]

CN(C)CCCNCCCN(C)C
active: Potency [1] 20 µM
inactive: Potency [2] | Potency [3] | Potency [4] | Potency [5]

Nc1cc(=O)[nH]c(N)n1
inactive: Potency [1] | Potency [2] | Potency [3] | Potency [4] | Potency [5] | Potency [6]

O=C(CCCN1CCN(c2ccccn2)CC1)c1ccc(F)cc1
active: Potency [1] 11 µM | Potency [2] 34.7 µM | Potency [3] 7.76 µM | Potency [5] 6.74 µM
inactive: Potency [4] | Potency [6]

CCCCCOC(=O)CCCCC
inactive: Potency [1] | Potency [2] | Potency [3] | Potency [4] | Potency [5] | Potency [6]

C=CCS(=O)(=O)O
inactive: Potency [1] | Potency [2] | Potency [3] | Potency [4] | Potency [5] | Potency [6]

CC(C)(CC(=O)O)C(=O)O
inactive: Potency [1] | Potency [3] | Potency [5] | Potency [6]
active: Potency [2] 70.3 µM | Potency [4] 12.5 µM

COc1c(N2C[C@@H]3CCCN[C@@H]3C2)c(F)cc2c(=O)c(C(=O)O)cn(C3CC3)c12
inactive: Potency [1] | Potency [2] | Potency [3] | Potency [4] | Potency [5] | Potency [6]

NS(=O)(=O)c1ccc(C(=O)O)cc1
inactive: Potency [1] | Potency [2] | Potency [3] | Potency [4] | Potency [5] | Potency [6]
